Source: PubChem (National Center for Advancing Translational Sciences (NCATS))
FMDV inh: High Throughput Screening for Foot and Mouth Disease Virus Antivirals; FMDV antiviral cell-based qHTS; Potency, µM (series often up to 57.9 µM), for the others: at the top dose activity change, negative = inhibition, actives largely listed as inhibitors; actives 1.2% (n = 410,000); AID 1159524, 2015; calls by dose curve; tested in HEK293T cells; further: read-out not given here; potency means the concentration at half of the fitted maximal effect; on the % scale 0 is the no-effect control and ±100 the full control effect; nearly all actives have a fitted effect of over 45% in size
HCMV antiviral: qHTS Assay for inhibitors of the human cytomegalovirus (HCMV) | HFF cells, HCMV-luciferase reporter, 72 h; active compounds read low | activity change, negative = inhibition, % at 57.5 µM | actives 4.5% (n = 410,000); in the data active means activity change below about -60%; inconclusive means no clear call, values can overlap the other calls; inactive means above about -39%; further: on the % scale 0 is the no-effect control and ±100 the full control effect
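Two-dose cell screen: HFF monolayers treated with compounds and infected with luciferase-expressing HCMV at 1 PFU/cell, 72 h at 37C, then lysed for luciferase measurement.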
SARS PLP yeast: qHTS of Yeast-based Assay for SARS-CoV PLP | S. cerevisiae expressing SARS-CoV PLpro, growth rescue | Potency, µM (series often up to 32.9 µM), for inactives: at the highest dose activity, positive = growth rescue, actives largely listed as activators | actives 0.19% (n = 330,000) | AID 485353, 2010; calls by dose curve; further: potency means the concentration at half of the fitted maximal effect; 0% is about no effect; nearly all actives have a fitted effect of over 55% in size
HCV inhibitor: qHTS Assay for Inhibitors of Hepatitis C Virus (HCV) | Potency, µM (doses to about 41.8 µM), without a hit: at the highest dose activity change, negative = inhibition, hits mostly inhibitors | Huh7.5.1 HCVcc-Cre infection, luciferase reporter, 44 h | actives 3.4% (n = 340,000); active means well fitted inhibition curve with a large enough effect; inconclusive means small, poorly fitted or top-dose-only effect, or another doubt; inactive means no such curve, though single readings can be large or run the other way; further: potency means the concentration at half of the fitted maximal effect; on the % scale 0 is the no-effect control and ±100 the full control effect
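Cells (1,000/well) were plated 4 h before compound, then infected with HCVcc-Cre virus (~0.5 moi). After 44 h further culture, infection was read as luciferase luminescence following a 15 min substrate incubation at room temperature.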
Lassa entry inh: qHTS for Inhibitors of binding or entry into cells for Lassa Virus. Potency, µM (series often up to 37.9 µM), for inactives: at the highest dose activity change, negative = inhibition, usual class: inhibitors. actives 1.2% (n = 300,000). Lassa virus pseudotype entry inhibition, cell reporter. AID 540256, 2011; calls by dose curve; tested in HEK293 cells; further: potency means the concentration at half of the fitted maximal effect; on the % scale 0 is the no-effect control and ±100 the full control effect; nearly all actives have a fitted effect of over 50% in size
Marburg entry inh: qHTS for inhibitors of binding or entry into cells for Marburg Virus; AID 540276, 2011; Marburg virus pseudotyped entry inhibition, cell reporter; actives 1.8% (n = 300,000); Potency, µM (top dose mostly 37.8 µM), inactives show at the highest dose activity change, negative = inhibition, usual class: inhibitors; calls by dose curve; tested in HEK293 cells; further: potency means the concentration at half of the fitted maximal effect; on the % scale 0 is the no-effect control and ±100 the full control effect
Starred values were filed as active, the others as inactive; ? = inconclusive; . = no result given; + = active, no number; [ ] = dose if it differs, or a comment. An excerpt weighted towards active compounds, which were near 8% of everything screened.

SMILES	FMDV inh	HCMV antiviral	SARS PLP yeast	HCV inhibitor	Lassa entry inh	Marburg entry inh
CC(C)C1N(c2ccccc2)C(N)=C(C#N)C1(C#N)C#N (stereo unspecified)	?	-66*	-1%	?	-18%	-21%
CC1C=C2OC(N)=C(C#N)C(c3ccncc3)C2C(=O)N1CCN(C)C (stereo unspecified)	.	.	.	.	.	1%
O=C(CSCc1ccccc1)N1CCN(c2ccc(F)cc2)CC1	.	26	5%	12%	5%	1%
CC(NC(=S)NCCc1ccccc1)C(c1cccs1)N1CCN(Cc2ccccc2)CC1 (stereo unspecified)	?	-81*	1%	7.9µM*	?	?
CCc1c(C)nc2ncnn2c1N1CCCC(C(=O)Nc2cc(F)ccc2C)C1 (stereo unspecified)	35µM*	-35	-2%	-30%	-8%	?
Oc1cccc(/C=C/c2ccc3cccc(O)c3n2)c1	-51%	45	-8%	?	?	?
Cc1cc(S(=O)(=O)NCCc2ccccc2)c(C)s1	66%	-98*	-32%	?	-3%	7%
CCc1nc(SCC(=O)N2c3ccccc3CC2C)c2c(C)c(C)sc2n1 (stereo unspecified)	.	-38	0%	13µM*	1.5µM*	0.92µM*
CC(C)CNc1nc(Br)cnc1N	.	39	.	.	.	.
COc1ccc(-n2nc(C(=O)N3CCN(c4cccc(C(F)(F)F)c4)CC3)c3c4ccccc4n(C)c3c2=O)cc1Cl	-16%	14	.	.	2%[46.1 µM]	14%[46.1 µM]
Cc1cccc(/C=N/NC(=O)Cn2nnnc2N)n1	-11%	19	0%	9%	3%	-2%
CC1CCc2c(sc3nc(-c4cc5cc(Br)ccc5oc4=O)[nH]c(=O)c23)C1 (stereo unspecified)	-2%	?	.	.	3%[46.1 µM]	.
COc1ccccc1-n1c(SC(C)C(=O)NCC2CCCO2)nc2cc(Cl)ccc2c1=O (stereo unspecified)	-15%	-15	0%	?	-10%	-21%
Cc1ccc(NC(=S)/C(=C(\[O-])c2ccc(F)cc2)[n+]2ccccc2)cc1	35%	-73*	-8%	-11%	2%	-19%[46.1 µM]
CCc1cccc(C)c1NC(=O)CN1CCCN(Cc2ccccc2Cl)S1(=O)=O	-19%	+	.	.	-8%[46.1 µM]	.
CCOC(=O)c1cccn1C1C(=O)N(Cc2ccc(C(C)C)cc2)c2c(F)cccc21 (stereo unspecified)	.	-35	.	.	.	.
CC1Cc2ccccc2N1C(=O)CN1C(=O)NC2(CCCCC2)C1=O (stereo unspecified)	0%	3	1%	13%	.	.
CCCCNC(=S)Nc1ccc2nc(N3CCN(CC)CC3)cc(C)c2c1	-17%	-17	1%	13µM*	-6%[46.1 µM]	?
CCN(CC)CCn1nc2c3c(cccc3c1=O)-c1ccccc1-2	?	-99*	-2%	10µM*	.	.
CCCNC(=O)c1ccc(COc2cccc3ccccc23)o1	?	33	-6%	?	.	.
Cc1nc(-c2ccccn2)nc(SCC(=O)c2ccccc2)c1Cl	?	-82*	-7%	-74%	?	?
CN(c1ccccc1)S(=O)(=O)c1cccc(C(=O)Nc2cccc(C(=O)NC3CC3)c2)c1	?	-19	-1%	?	-33%	-29%
O=C(Cn1ncc(Cl)c(Cl)c1=O)NC1CCCCC1	35µM*	0	-30%	2.8µM*	.	.
COc1ccc(-c2nn(-c3ccccc3)cc2/C=N/N=C(N)N)cc1OC	?	?	5%	?	?	10µM*
COc1ccc(C2=NC(C)(C)Cc3cc(OC)c(OC)cc32)cc1OC	-10%	-1	-6%	-3%	.	.
O=C(CCCN1C(=O)/C(=C/c2cccs2)SC1=S)Nc1ccccc1O	-2%	-91*	1%	?	-17%	?
Cc1nc(Sc2ccccc2)c(C#N)c(C)c1[N+](=O)[O-]	?	-103*	0%	?	-20%	-9%[46.1 µM]
